A number with no mark means an inactive call. Inconclusive results are not listed. A call without a number means that no potency is given here. The source made the active and inactive calls. Unless noted, calls come from the whole dose curve.
How the values were obtained:
[1] = Nuclear factor erythroid 2-related factor 2/antioxidant responsive element (Nrf2/ARE) small molecule agonists: qHTS cell viability counter screen in human keratinocytes (AID 1919968; active = well fitted curve in the direction sought with a large enough effect in the repeat runs; an effect the other way counts as inactive or inconclusive; note: nearly all actives have a fitted effect of over 55% in size)
How it was run: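 KeratinoSens cells (HaCaT keratinocytes stably carrying an ARE-luciferase reporter) were seeded at 1,500 cells/well and rested 5 h at 37 C/5% CO2. They were then exposed to compounds in DMSO for 23 h. Viability was read by CellTiter-Fluor fluorescence after 1 h.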

[2] = target: Gonadotropin-releasing hormone receptor (Homo sapiens) (UniProt P30968); assay: Human gonadotropin-releasing hormone receptor (GnRHR) small molecule agonists, calcium flux assay in GnRHR-HEK293 cells (AID 1920063); note: nearly all actives have a fitted effect of over 35% in size
Chain of Gonadotropin-releasing hormone receptor (Homo sapiens) (P30968 whole entry, looked up): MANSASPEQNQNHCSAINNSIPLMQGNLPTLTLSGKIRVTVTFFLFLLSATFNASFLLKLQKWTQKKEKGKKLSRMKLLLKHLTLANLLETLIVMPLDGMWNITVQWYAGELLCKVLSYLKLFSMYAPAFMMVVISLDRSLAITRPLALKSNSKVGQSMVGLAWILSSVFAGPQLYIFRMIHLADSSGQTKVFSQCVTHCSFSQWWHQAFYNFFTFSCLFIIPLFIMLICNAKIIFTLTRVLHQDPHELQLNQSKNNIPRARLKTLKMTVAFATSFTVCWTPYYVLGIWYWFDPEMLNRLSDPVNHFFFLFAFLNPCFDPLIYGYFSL
How it was run: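 HEK293 cells stably expressing human GnRHR were plated 18 h at 37 °C, loaded with calcium dye 1 h at 37 °C, then given compound in agonist mode; fluorescence (Ex/Em 480/540) read kinetically for 3 min at 1 s intervals.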

[3] = target: KiSS-1 receptor (Homo sapiens) (UniProt Q969F8); assay: Human kisspeptin (KISS1R) small molecule agonists, calcium flux assay in KISS1R-HEK293 cells (AID 1920064; active = well fitted curve in the direction sought with a large enough effect in the repeat runs; an effect the other way counts as inactive or inconclusive)
Chain of KiSS-1 receptor (Homo sapiens) (Q969F8 whole entry, looked up): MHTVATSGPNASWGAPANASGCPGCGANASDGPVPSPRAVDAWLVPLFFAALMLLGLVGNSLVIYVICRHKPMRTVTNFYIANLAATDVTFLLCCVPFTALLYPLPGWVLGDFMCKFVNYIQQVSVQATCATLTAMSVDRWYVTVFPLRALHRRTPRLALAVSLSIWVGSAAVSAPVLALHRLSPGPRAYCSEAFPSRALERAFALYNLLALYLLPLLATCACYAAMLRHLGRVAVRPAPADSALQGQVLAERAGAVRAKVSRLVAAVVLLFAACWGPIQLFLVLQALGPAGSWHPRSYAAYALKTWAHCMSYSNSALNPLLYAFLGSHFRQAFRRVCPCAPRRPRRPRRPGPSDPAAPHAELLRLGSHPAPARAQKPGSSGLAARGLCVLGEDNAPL
How it was run: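 HEK293 cells stably expressing human KISS1R were plated 18 h at 37 °C, loaded with calcium dye for 1 h at 37 °C, then given compound by pin tool. Fluorescence (Ex/Em 480/540) was read kinetically for 3 min.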

[4] = G protein-coupled receptor (GPCR) small molecule agonists, calcium flux assay: HEK293 wild type cell line counter screen (AID 1920065)
How it was run: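 Cells were plated and cultured 18 h at 37 C/5% CO2, then loaded with calcium dye for 1 h at 37 C. Compounds in DMSO were pin-transferred in agonist mode, and fluorescence (Ex/Em 480/540) was read kinetically for 3 min at 1 s intervals.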

[5] = p53 small molecule agonists, cell-based qHTS assay with human liver microsomes (AID 1963577)
How it was run: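 Compounds act here after metabolic activation: human liver microsomes and NADPH, both at 0.5 mg/mL final, were co-added to p53RE-bla cells. Incubation ran 16 h at 37 C, followed by LiveBLAzer detection.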

[6] = p53 small molecule agonists, cell-based qHTS assay with rat liver microsomes (AID 1963578)
How it was run: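 Read-out is beta-lactamase reporter fluorescence (LiveBLAzer, 2 h, room temperature, dark) in p53RE-bla cells treated 16 h at 37 C with compound, rat liver microsomes and NADPH, both 0.5 mg/mL final.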

[7] = p53 small molecule agonists, cell-based qHTS assay with human liver microsomes: qHTS cell viability counter screen (AID 1963579); note: nearly all actives have a fitted effect of over 45% in size
How it was run: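 Cells carrying the p53 response-element beta-lactamase reporter are treated for 16 h at 37 C with test compounds in the presence of human liver microsomes and NADPH (both 0.5 mg/mL final); ATP-based CellTiter-Glo luminescence then reports viability.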

[8] = p53 small molecule agonists, cell-based qHTS assay with rat liver microsomes: qHTS cell viability counter screen (AID 1963580); note: nearly all actives have a fitted effect of over 45% in size
How it was run: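 HCT-116 p53RE-bla, 4,000 cells/well, 5 h pre-incubation; cpd + rat liver microsomes 0.5 mg/mL + NADPH 0.5 mg/mL (final); 16 h, 37 C; CellTiter-Glo, 30 min RT; luminescence.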

[9] = p53 small molecule agonists, cell-based qHTS assay: qHTS cell viability counter screen (AID 1963581); note: nearly all actives have a fitted effect of over 45% in size
How it was run: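 p53RE-bla HCT-116 cells were exposed to compounds for 16 h at 37 C; after the beta-lactamase FRET read in the same wells, CellTiter-Glo was added and luminescence (intracellular ATP) read after 30 min at room temperature.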

[10] = p53 small molecule agonists, cell-based qHTS assay (AID 1963582; active = well fitted activation curve with a large enough effect in the signal ratio in the repeat runs, not every such curve was filed as active; the % refers to the signal ratio)
How it was run: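 p53RE-bla beta-lactamase reporter cells rested 5 h at 37 C/5% CO2, then received compounds in DMSO by pin transfer and were incubated 16 h at 37 C. LiveBLAzer B/G FRET substrate was loaded for 2 h at room temperature before fluorescence reading.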

[11] = target: 5-hydroxytryptamine receptor 2A (Homo sapiens) (UniProt P28223); assay: 5-hydroxytryptamine receptor 2A (HTR2A) small molecule antagonists, cell-based qHTS assay (AID 1963586); note: nearly all actives have a fitted effect of over 45% in size; note: potency is the fitted concentration of half-maximal effect
Chain of 5-hydroxytryptamine receptor 2A (Homo sapiens) (P28223 whole entry, looked up): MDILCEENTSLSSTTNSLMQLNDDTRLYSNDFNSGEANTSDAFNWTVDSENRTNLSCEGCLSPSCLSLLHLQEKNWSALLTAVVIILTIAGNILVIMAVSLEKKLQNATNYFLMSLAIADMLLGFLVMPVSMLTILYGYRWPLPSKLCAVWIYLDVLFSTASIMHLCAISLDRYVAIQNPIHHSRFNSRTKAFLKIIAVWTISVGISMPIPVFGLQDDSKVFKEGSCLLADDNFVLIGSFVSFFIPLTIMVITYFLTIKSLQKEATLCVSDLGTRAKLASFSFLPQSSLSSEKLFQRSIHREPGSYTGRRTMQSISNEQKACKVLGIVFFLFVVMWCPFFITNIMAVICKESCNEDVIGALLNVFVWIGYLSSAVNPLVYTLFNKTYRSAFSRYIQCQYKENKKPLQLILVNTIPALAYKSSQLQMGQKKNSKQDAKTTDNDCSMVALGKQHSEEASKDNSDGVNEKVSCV
How it was run: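 Antagonist-mode intracellular calcium assay: DOI (4 nM) added after 5 min compound pre-incubation at room temperature to dye-loaded HTR2A-CHO cells. Fluorescence followed for 3 min, sampled every second.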

[12] = target: 5-hydroxytryptamine receptor 2A (Homo sapiens) (UniProt P28223); assay: 5-hydroxytryptamine receptor 2A (HTR2A) small molecule agonists, cell-based qHTS assay (AID 1963587); note: nearly all actives have a fitted effect of over 30% in size
How it was run: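 Kinetic calcium-flux fluorescence (2 min, 1 sec intervals) after compound addition in agonist mode. HTR2A-CHO cells were cultured 18 h, then dye-loaded 1 h at 37 C.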

[13] = target: Muscarinic acetylcholine receptor M1 (Homo sapiens) (UniProt P11229); assay: Cholinergic receptor muscarinic 1 (CHRM1) small molecule agonists, cell-based qHTS assay (AID 1963589); note: nearly all actives have a fitted effect of over 35% in size
Chain of Muscarinic acetylcholine receptor M1 (Homo sapiens) (P11229 whole entry, looked up): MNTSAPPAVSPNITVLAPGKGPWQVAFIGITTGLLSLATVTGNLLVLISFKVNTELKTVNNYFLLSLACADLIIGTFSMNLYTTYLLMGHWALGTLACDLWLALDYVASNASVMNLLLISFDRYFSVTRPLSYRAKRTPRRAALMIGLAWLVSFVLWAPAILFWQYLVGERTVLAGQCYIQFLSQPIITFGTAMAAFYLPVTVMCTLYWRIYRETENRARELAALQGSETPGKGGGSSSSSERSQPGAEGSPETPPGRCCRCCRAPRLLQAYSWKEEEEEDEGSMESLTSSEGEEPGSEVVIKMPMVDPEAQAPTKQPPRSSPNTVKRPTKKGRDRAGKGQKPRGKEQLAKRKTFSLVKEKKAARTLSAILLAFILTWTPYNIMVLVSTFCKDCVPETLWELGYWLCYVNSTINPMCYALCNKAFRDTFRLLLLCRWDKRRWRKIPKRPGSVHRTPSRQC
How it was run: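 CHO cells stably expressing human CHRM1, seeded 18 h at 37 C/5% CO2, dye-loaded 1 h at 37 C, then given compound in agonist mode; intracellular calcium fluorescence read kinetically at 1 s intervals. Fifteen concentrations, three independent runs.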

[14] = cAMP Responsive Elements (CRE) small molecule agonists, cell-based qHTS assay (AID 1963590)
How it was run: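 CRE-bla HEK 293T cells in DMEM with 10% dialyzed FBS, NEAA, pyruvate and 25 mM HEPES were plated 18 h at 37 C/5% CO2, then exposed to compounds in DMSO for 3 h before LiveBLAzer B/G FRET substrate addition.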

[15] = target: Beta-2 adrenergic receptor (Homo sapiens) (UniProt P07550); assay: Adrenergic beta2 receptor (ADRB2) small molecule antagonists, cell-based qHTS assay (AID 1963592); note: series mostly up to about 92 µM; nearly all actives have a fitted effect of over 50% in size
Chain of Beta-2 adrenergic receptor (Homo sapiens) (P07550 whole entry, looked up): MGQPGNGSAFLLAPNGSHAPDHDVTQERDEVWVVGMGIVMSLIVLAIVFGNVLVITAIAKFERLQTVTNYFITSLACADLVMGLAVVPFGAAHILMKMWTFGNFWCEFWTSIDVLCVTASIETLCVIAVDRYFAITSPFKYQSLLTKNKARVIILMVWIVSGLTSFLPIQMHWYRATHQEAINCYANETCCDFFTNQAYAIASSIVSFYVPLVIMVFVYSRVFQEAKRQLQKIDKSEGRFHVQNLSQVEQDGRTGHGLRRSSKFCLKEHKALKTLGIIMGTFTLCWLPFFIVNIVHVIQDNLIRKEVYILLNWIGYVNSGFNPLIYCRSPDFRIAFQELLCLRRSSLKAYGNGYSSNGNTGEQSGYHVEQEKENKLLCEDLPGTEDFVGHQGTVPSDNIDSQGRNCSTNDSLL
How it was run: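 Cells (CHO, stable ADRB2 overexpression) incubated 18-20hr at 37C; compounds added from DMSO; agonist mix (1nM isoproterenol, 100uM IBMX, 25uM Ro-20-1724) added; 0.5hr RT; d2-cAMP and anti-cAMP-cryptate added; 1hr RT; 665/615 nm read.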

[16] = target: Beta-2 adrenergic receptor (Homo sapiens) (UniProt P07550); assay: Adrenergic beta2 receptor (ADRB2) small molecule agonists, cell-based qHTS assay (AID 1963593);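 note: CHO cells stably overexpressing human ADRB2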
How it was run: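 CHO cells stably over-expressing ADRB2 were plated overnight at 37C, then dosed with compounds plus a stimulation mix containing 100uM IBMX and 25uM Ro-20-1724 for 0.5hr at room temperature. cAMP was measured by HTRF competition, 1hr.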

[17] = target: D(2) dopamine receptor (Homo sapiens) (UniProt P14416); assay: Dopamine D2 receptor (DRD2) small molecule agonists, cell-based qHTS assay (AID 1963594); note: nearly all actives have a fitted effect of over 35% in size
Chain of D(2) dopamine receptor (Homo sapiens) (P14416 whole entry, looked up): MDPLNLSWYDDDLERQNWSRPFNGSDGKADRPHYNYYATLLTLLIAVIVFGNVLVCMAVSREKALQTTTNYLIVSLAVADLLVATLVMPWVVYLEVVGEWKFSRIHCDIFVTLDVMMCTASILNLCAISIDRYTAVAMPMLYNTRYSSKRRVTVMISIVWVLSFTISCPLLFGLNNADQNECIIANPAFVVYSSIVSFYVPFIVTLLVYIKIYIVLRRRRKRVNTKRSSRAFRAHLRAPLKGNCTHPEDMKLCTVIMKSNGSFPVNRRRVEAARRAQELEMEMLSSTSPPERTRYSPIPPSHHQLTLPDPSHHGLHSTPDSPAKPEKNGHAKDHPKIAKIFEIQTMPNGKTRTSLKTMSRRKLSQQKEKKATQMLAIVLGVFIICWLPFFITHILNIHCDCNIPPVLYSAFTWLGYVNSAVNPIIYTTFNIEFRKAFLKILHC
How it was run: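 cAMP accumulation in DRD2-HEK293 cells measured by HTRF after 1 h detection; compounds added 10 min before NKH477 (200nM […]) forskolin-analogue stimulation, 30 min at room temperature, with Ro20-1724 present at 0.1 mM final.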

[18] = target: D(2) dopamine receptor (Homo sapiens) (UniProt P14416); assay: Dopamine D2 receptor (DRD2) small molecule antagonists, cell-based qHTS assay (AID 1963595; active = well fitted inhibition curve with a large enough effect in the signal ratio in the repeat runs, with a control signal flat; the % refers to the signal ratio)
How it was run: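 HTRF cAMP read-out at 665 and 620 nm emission (340 nm excitation). Antagonist mode: compounds were tested against 12 nM quinpirole in DRD2-HEK293 cells, with 200 nM NKH477 raising cAMP and 0.1 mM Ro20-1724 blocking its breakdown.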

[19] = target: Muscarinic acetylcholine receptor M1 (Homo sapiens) (UniProt P11229); assay: Cholinergic receptor muscarinic 1 (CHRM1) small molecule antagonists, cell-based qHTS assay (AID 1963588); note: nearly all actives have a fitted effect of over 40% in size
How it was run: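 CHRM1-CHO calcium-flux assay, antagonist mode. Cells were seeded 18 h, dye-loaded 1 h at 37 C and given compound for 5 min at RT, then acetylcholine was added at 50nM. FDSS fluorescence was read 3 min; 15 concentrations, three runs.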

[20] = cAMP Responsive Elements (CRE) small molecule antagonists, cell-based qHTS assay (AID 1963591; active = well fitted inhibition curve with a large enough effect in the signal ratio in the repeat runs, not every such curve was filed as active; the % refers to the signal ratio)
How it was run: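 CRE-bla HEK293T cells were plated 18 h at 37 °C/5% CO2, pinned with compound in DMSO, then stimulated with NKH477 at 0.25 uM final for 3 h. LiveBLAzer B/G FRET substrate was added and plates incubated 2 h at room temperature.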

| SMILES | Potency [1] | Potency [2] | Potency [3] | Potency [4] | Potency [5] | Potency [6] | Potency [7] | Potency [8] | Potency [9] | Potency [10] | Potency [11] | Potency [12] | Potency [13] | Potency [14] | Potency [15] | Potency [16] | Potency [17] | Potency [18] | Potency [19] | Potency [20] |
| --- | --- | --- | --- | --- | --- | --- | --- | --- | --- | --- | --- | --- | --- | --- | --- | --- | --- | --- | --- | --- |
| CCOC(=O)/C=C/c1ccccc1 | inactive | inactive | inactive | inactive | inactive | inactive | inactive | inactive | inactive | inactive | inactive | inactive | inactive | inactive | inactive | inactive | inactive | inactive | – | – |
| Nc1ccccn1 | inactive | inactive | inactive | inactive | inactive | inactive | inactive | inactive | inactive | inactive | 31.8 nM (active) | inactive | inactive | inactive | inactive | – | inactive | inactive | inactive | – |
| CCCCCCC1CCC(=O)O1 (centres undefined) | inactive | inactive | inactive | inactive | inactive | inactive | inactive | inactive | inactive | inactive | – | inactive | inactive | – | inactive | – | inactive | inactive | inactive | inactive |
| [O-][N+](=Nc1ccccc1)c1ccccc1 | inactive | inactive | inactive | inactive | inactive | inactive | inactive | inactive | inactive | inactive | – | inactive | inactive | inactive | inactive | inactive | inactive | inactive | inactive | inactive |
| CCOC(=O)C(C)Oc1ccc(Oc2nc3ccc(Cl)cc3o2)cc1 (centres undefined) | inactive | inactive | inactive | inactive | inactive | inactive | inactive | inactive | inactive | inactive | inactive | inactive | inactive | – | inactive | inactive | inactive | inactive | – | inactive |
| COC(C)CCO (centres undefined) | inactive | inactive | inactive | inactive | inactive | inactive | inactive | inactive | inactive | inactive | – | inactive | inactive | inactive | inactive | inactive | inactive | inactive | inactive | inactive |
| CCCC(C)C(=O)O (centres undefined) | inactive | inactive | inactive | inactive | inactive | inactive | inactive | inactive | inactive | inactive | inactive | – | – | – | inactive | – | inactive | – | inactive | inactive |

Reference: PubChem BioAssay (Tox21)
